Source: PubChem BioAssay
Unmarked numbers belong to inactive results. This is one part of the list. The source made the active and inactive calls.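 Rule for the calls, unless noted: active = mean inhibition above 46.5%, the solvent-only control mean plus 3 SD; inactive = the rest.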

Columns and labels:
[1] = test system: transactivating tegument protein VP16 (Human herpesvirus 1); assay: compounds suppressing VP16-driven luciferase signal – cell-based, luminescence, single concentration, counter-screen for SRC2 inhibitor project (AID 652007; in the data active = inhibition above about 36%); conditions: cell-based VP16 transactivation luciferase reporter, at 8.9 µM, active compounds read high
[2] = molecular target: Nuclear receptor coactivator 2 (Homo sapiens) (UniProt Q15596); assay: inhibition of GAL4-SRC2 driven luciferase expression – cell-based, luminescence, HEK293, triplicate, confirmation (AID 652008); conditions: HEK293 GAL4-SRC2 luciferase reporter, at 8.9 µM, active compounds read high;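 note: 0% = DMSO-treated cells and 100% = Gossypol at 36 µM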
[3] = BSA probe fluorescence interference – biochemical, TAMRA-labeled BSA, counter-screen for TCR-CD3 interaction inhibitor project (AID 652035; in the data active = inhibition above about 23%;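 note: 0% = buffer low control and 100% = reference high control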); conditions: TAMRA-labeled BSA probe fluorescence counterscreen; at 9.4 µM; active compounds read high
[4] = test system: T-cell receptor (TCR)-CD3 interaction, human; assay: blockers of TCR binding to CD3 – biochemical, fluorescence, TAMRA-labeled TCR probe, confirmation (AID 652036; in the data active = inhibition above about 19%); conditions: TAMRA-labeled TCR probe fluorescence binding assay; at 9.4 µM; active compounds read high

Chain of Nuclear receptor coactivator 2 (Homo sapiens) (Q15596 whole entry, looked up, the tested form may be a part): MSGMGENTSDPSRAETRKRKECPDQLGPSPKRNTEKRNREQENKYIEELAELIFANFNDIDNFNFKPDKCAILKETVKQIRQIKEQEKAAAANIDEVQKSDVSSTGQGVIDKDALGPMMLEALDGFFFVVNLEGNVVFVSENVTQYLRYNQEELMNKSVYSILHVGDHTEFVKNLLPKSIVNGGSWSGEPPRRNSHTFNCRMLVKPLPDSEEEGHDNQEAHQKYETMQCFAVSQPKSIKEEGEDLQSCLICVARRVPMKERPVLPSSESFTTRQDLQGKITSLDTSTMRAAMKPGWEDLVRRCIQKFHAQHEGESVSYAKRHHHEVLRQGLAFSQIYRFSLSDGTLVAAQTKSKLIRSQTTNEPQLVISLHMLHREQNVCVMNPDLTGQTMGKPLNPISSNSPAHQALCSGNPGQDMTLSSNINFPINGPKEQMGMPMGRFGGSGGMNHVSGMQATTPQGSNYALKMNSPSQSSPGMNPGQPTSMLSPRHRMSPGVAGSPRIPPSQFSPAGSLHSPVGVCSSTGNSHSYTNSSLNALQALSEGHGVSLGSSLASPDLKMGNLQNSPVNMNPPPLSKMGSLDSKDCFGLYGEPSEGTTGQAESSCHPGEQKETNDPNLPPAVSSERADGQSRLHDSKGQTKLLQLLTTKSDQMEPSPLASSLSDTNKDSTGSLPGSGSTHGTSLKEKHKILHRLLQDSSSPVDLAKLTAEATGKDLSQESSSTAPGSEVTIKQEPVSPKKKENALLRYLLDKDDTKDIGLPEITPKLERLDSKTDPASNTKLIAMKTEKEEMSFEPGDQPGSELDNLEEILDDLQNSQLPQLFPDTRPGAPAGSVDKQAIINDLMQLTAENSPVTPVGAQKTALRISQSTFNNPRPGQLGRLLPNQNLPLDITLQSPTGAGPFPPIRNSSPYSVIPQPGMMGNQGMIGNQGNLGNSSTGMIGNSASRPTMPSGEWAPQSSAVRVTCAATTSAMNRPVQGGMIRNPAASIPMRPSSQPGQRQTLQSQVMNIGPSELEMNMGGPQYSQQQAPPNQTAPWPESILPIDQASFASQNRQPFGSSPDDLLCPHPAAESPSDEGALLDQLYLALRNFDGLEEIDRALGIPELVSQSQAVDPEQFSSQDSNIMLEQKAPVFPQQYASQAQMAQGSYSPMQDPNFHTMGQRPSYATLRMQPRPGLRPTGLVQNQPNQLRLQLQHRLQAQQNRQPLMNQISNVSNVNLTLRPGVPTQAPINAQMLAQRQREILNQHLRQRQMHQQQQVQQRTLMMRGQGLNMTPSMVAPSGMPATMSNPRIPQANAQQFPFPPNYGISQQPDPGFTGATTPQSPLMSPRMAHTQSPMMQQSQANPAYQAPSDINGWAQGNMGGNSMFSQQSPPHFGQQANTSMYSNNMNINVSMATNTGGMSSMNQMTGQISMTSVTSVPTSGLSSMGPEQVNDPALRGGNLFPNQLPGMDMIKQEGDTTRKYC

Q: With `COc1ccc(CNC(=O)COC(=O)/C=C/c2cccc(Br)c2)cc1OC` as the compound, how does the inhibition [1] read?
A: Its inhibition is -0.64%.

Q: What about the inhibition [2] of the same compound?
A: Its inhibition is -19.4%.

Q: For `Cc1cc(-c2ccccc2)n(-c2cc(N/N=C/c3ccccc3O)ncn2)n1`, which inhibition [1] is on record?
A: The inhibition was -0.63%.

Q: And the inhibition [2]?
A: Its inhibition is 51.5% (active).

Q: What does the source list for `O=C(Nc1nc2cc3c(cc2s1)OCCO3)c1ccco1`?
A: inhibition [1]: 24.9%; inhibition [2]: 56.3% (active)

Q: For `COc1ccc(-c2ncncc2-c2csc(C)n2)c(O)c1`, which inhibition [1] is on record?
A: The inhibition was -10.8%.

Q: And the inhibition [2]?
A: The inhibition was -21.2%.

Q: Which inhibition [1] does the source give for `COc1ccccc1N(CC(=O)N/N=C(\C)c1ccccc1O)S(=O)(=O)c1ccc(C)cc1` here?
A: Its inhibition is 12.9%.

Q: What about the inhibition [2] of the same compound?
A: The inhibition was 25.4%.

Q: And the inhibition [3]?
A: Its inhibition is -17.6%.

Q: What about the inhibition [4] of the same compound?
A: Its inhibition is 14.3%.

Q: Which results are given for `COC(=O)c1ccc(NC(=O)c2nc(S(=O)(=O)Cc3cccc(C)c3)ncc2Cl)cc1`?
A: inhibition [1]: 46% (active); inhibition [2]: 53.4% (active)

Q: Which inhibition [1] does the source give for `COc1ccc(CCNc2ncnc3cc(OC)c(OC)cc23)cc1OC` here?
A: The inhibition was 0.49%.

Q: And the inhibition [2]?
A: Its inhibition is 16.4%.

Q: With `Cc1cccc(C)c1Nc1nnc(SC(C)C(=O)Nc2c(C)n(C)n(-c3ccccc3)c2=O)s1` (stereo unspecified) as the compound, how does the inhibition [1] read?
A: The inhibition was -15.1%.

Q: What about the inhibition [2] of the same compound?
A: Its inhibition is -13.2%.

Q: What does the source list for `Cc1ccc(/C=C2/SC(=S)N(CCCC(=O)Nc3cc([N+](=O)[O-])ccc3O)C2=O)cc1`?
A: inhibition [1]: 27.4%; inhibition [2]: 49.7% (active)

Q: What does the source list for `O=C(Nc1ccc(N2CCOCC2)cc1)c1cnsn1`?
A: inhibition [1]: -8.19%; inhibition [2]: 34.3%

Q: What does the source list for `N#Cc1ccccc1COc1ccc(/C=C/C(=O)O)cc1`?
A: inhibition [1]: 57.9% (active); inhibition [2]: 76.8% (active)

Q: With `COc1ccc(/C=C2\SC(=S)N(CCCC(=O)NNC(=O)c3ccccc3O)C2=O)cc1` as the compound, how does the inhibition [1] read?
A: Its inhibition is 89.9% (active).

Q: What about the inhibition [2] of the same compound?
A: The inhibition was 93.1% (active).
